From PubChem BioAssay
Values joined by “and” are separate entries in the source; they are usually repeats but may differ in a detail not shown here. Identical values can stand only once. Active and inactive are the calls of the source.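 How the source made its calls: active means compounds killing one labelled cell type while sparing the other, by normalised counts and ratio limits, not self-fluorescent; inactive means the rest.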

Test: EMT-state selective cytotoxicity in co-culture – imaging, PC-3E GFP, TEM4-18 mCherry, primary screen (AID 1345086);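 further: cells exposed to compound for 72 h before imaging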;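 on red/green cell ratio (normalised): normalised mesenchymal count divided by normalised epithelial count so high means epithelial killing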
Settings: PC-3E GFP / TEM4-18 mCherry co-culture, imaging cell counts; at 1 µM; actives lie on both sides; counts scaled to control wells, 1 = unselective

Compound | red/green cell ratio (normalised)
COc1ccc(-c2cc(=O)c3c(O)cc(OC)c(OC)c3o2)c(OC)c1 | 1.02 (inactive)
COc1ccc(/C=C/C(=O)O)cc1OC | 0.97 (inactive) and 0.98 (inactive)
COc1ccc(/C=C/C(=O)c2ccc(O)cc2O)cc1 | 1.07 (inactive)

Same assay, conditions: PC-3E GFP / TEM4-18 mCherry co-culture, imaging cell counts; measured here: epithelial PC-3E GFP cell survival; at 1 µM

Compound | normalised cell number
OCC(S)CS (centres undefined) | 0.72
CC(=O)O[C@@H]1CC2C(C)(C)C(=O)C3OC3[C@]2(C)C2CC[C@@]3(C)[C@H](c4ccoc4)OC(=O)C4OC43[C@@]21C (some centres undefined) | 1.01
CC(=O)OC/C=C(\C)CC/C=C(\C)CC/C=C(\C)CC/C=C(\C)CC/C=C(\C)CC/C=C(\C)CC/C=C(\C)CC/C=C(\C)CCC=C(C)C | 1.05
O=S(=O)(O)c1cc(N=C=S)ccc1/C=C/c1ccc(N=C=S)cc1S(=O)(=O)O | 1.29
COc1ccc(-c2cc(=O)c3c(O)c(OC)c(OC)c(OC)c3o2)cc1OC | 0.95
CC(=O)O[C@H]1C[C@@H](OC(C)=O)C(C)(C)C2C[C@@H](O)[C@]3(C)C(CC[C@@]4(C)[C@H](c5ccoc5)OC(=O)[C@H]5O[C@]543)[C@]21C (some centres undefined) | 0.87
CC1=CC(=O)C2C(C)(C)CCC[C@]2(C)[C@@]1(O)CCc1ccoc1 (some centres undefined) | 0.94
CCCCCCCCCCCCCCCC(=O)OCC(O)CO (centres undefined) | 1.14
Cc1c(S(=O)(=O)O)oc2c1C(=O)C(=O)c1c-2ccc2c1CCCC2(C)C | 1.24
CC(=O)O[C@H]1CC[C@@]2(C)C(C[C@@H](OC(C)=O)[C@]3(C)C2CC[C@@]2(C)[C@H](c4ccoc4)OC(=O)[C@H]4O[C@]423)C1(C)C (some centres undefined) | 1
CC1(C)C(=O)[C@@H]2C[C@@]3(O)C4=CC(=O)O[C@@H](c5ccoc5)[C@]4(C)CCC3C(C)(C2=O)[C@H]1CC(=O)O (some centres undefined) | 1.01
